From the supplement of paper PMC11732987, “Enantioselective OTUD7B fragment discovery through chemoproteomics screening and high-throughput optimisation” (Communications Chemistry, 2025)

How the values were obtained:
Assay in all cases: log2 ratio of Biotin-Ahx-Ub-VS probe labelling (fragment/DMSO); higher = less target engagement (more negative = stronger competition), active = hit call of the paper (q ≤ 0.05, log2 ratio ≤ -1)
Details in all cases: compound concentration: 200 uM; treatment time: 3 h
[1] = target: T1, USP19 (UniProt O94966)
T1 sequence (whole entry): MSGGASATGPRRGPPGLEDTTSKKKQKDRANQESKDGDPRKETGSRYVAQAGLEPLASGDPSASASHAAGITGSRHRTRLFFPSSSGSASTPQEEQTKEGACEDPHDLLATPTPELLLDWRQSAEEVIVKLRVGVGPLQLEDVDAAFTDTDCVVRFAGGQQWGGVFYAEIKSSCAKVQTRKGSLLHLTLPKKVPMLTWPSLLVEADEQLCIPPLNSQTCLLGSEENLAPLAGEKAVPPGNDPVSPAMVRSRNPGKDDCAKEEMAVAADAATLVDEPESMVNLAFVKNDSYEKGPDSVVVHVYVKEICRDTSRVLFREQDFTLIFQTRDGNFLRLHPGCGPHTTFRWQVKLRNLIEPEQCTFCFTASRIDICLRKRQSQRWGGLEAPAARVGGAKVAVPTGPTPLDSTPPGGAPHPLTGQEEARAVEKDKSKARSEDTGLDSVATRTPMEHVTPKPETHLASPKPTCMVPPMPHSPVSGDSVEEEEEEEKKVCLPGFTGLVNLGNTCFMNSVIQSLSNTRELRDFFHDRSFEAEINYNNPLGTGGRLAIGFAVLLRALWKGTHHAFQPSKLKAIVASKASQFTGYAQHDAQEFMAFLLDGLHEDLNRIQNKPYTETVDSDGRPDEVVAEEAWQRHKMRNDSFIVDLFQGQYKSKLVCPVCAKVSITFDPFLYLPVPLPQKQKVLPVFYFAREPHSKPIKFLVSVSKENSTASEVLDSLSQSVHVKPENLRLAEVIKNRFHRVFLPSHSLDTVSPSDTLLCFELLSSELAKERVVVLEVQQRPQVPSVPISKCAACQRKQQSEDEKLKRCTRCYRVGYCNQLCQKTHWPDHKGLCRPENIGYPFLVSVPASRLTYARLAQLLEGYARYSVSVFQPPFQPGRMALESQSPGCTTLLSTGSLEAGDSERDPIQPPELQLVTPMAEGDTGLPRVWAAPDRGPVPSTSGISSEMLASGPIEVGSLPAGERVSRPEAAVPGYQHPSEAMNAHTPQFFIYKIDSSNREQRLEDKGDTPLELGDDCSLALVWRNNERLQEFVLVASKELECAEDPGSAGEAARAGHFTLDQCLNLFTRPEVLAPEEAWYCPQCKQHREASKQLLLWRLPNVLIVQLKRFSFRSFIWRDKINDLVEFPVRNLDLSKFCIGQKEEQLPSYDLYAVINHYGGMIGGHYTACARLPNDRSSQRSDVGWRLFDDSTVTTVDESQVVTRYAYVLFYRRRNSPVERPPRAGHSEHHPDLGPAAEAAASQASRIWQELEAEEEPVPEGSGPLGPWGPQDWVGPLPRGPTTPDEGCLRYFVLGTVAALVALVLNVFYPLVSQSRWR
Procedure, shortened: (§1)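 Each value is an average log2 ratio of fragment to vehicle, tested by unpaired t-test. The underlying Spectronaut label-free quantities were global-median-normalised, and only proteins with ≥2 unique peptides were included. Triplicate HEK293T lysate samples (495 µg) were exposed to fragment at 200 µM or vehicle for 3 h, then to Biotin-Ahx-Ub-VS at 0.5 µM final for 1 h, before NeutrAvidin enrichment of labelled DUBs, LysC and trypsin digestion, and diaPASEF LC-MS/MS.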

[2] = target: T2, USP22 (UniProt Q9UPT9)
T2 sequence (whole entry): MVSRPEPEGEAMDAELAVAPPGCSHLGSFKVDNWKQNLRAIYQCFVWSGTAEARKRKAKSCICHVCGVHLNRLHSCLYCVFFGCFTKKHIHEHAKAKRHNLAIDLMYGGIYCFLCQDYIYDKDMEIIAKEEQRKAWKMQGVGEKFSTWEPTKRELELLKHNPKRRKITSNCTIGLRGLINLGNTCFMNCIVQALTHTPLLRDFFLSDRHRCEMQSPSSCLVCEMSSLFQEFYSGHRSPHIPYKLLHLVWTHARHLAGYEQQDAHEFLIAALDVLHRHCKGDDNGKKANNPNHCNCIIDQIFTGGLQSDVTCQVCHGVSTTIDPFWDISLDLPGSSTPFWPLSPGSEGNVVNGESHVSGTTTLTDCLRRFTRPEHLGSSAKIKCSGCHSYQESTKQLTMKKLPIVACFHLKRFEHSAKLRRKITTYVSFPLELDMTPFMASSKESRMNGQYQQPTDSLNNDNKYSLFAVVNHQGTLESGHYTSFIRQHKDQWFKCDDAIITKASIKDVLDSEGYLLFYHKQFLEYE
Procedure, shortened: as §1

[3] = target: USP24 (UniProt Q9UPU5)
Procedure, shortened: as §1

[4] = target: T3, USP25 (UniProt Q9UHP3)
T3 sequence (whole entry): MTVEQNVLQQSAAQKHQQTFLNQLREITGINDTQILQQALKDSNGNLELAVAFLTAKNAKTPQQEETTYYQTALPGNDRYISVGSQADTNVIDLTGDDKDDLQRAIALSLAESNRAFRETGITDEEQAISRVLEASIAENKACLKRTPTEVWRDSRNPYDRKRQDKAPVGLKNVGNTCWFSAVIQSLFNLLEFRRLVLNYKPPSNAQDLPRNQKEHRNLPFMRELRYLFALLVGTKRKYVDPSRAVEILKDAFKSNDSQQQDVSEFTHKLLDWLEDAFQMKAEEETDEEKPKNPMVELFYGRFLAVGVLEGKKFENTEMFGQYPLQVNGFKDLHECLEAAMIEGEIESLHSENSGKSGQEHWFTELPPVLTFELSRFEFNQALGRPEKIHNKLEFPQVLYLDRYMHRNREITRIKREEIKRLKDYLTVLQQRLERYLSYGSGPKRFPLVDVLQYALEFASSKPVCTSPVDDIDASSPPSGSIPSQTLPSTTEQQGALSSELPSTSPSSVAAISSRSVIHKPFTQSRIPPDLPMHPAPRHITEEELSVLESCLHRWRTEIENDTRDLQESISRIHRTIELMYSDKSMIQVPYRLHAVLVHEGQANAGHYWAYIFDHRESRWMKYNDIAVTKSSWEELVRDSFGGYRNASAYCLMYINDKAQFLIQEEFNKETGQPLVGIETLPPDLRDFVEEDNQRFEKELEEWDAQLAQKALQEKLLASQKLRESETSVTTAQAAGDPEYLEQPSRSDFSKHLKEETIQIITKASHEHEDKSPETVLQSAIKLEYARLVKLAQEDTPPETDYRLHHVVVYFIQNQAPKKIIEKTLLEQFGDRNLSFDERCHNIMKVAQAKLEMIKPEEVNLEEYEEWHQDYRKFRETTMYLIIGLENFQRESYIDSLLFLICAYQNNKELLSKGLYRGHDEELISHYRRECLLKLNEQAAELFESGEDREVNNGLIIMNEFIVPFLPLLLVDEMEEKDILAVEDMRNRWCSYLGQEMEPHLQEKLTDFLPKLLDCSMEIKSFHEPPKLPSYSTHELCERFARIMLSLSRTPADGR
Procedure, shortened: as §1

[5] = target: T4, USP28 (UniProt Q96RU2)
T4 sequence (whole entry): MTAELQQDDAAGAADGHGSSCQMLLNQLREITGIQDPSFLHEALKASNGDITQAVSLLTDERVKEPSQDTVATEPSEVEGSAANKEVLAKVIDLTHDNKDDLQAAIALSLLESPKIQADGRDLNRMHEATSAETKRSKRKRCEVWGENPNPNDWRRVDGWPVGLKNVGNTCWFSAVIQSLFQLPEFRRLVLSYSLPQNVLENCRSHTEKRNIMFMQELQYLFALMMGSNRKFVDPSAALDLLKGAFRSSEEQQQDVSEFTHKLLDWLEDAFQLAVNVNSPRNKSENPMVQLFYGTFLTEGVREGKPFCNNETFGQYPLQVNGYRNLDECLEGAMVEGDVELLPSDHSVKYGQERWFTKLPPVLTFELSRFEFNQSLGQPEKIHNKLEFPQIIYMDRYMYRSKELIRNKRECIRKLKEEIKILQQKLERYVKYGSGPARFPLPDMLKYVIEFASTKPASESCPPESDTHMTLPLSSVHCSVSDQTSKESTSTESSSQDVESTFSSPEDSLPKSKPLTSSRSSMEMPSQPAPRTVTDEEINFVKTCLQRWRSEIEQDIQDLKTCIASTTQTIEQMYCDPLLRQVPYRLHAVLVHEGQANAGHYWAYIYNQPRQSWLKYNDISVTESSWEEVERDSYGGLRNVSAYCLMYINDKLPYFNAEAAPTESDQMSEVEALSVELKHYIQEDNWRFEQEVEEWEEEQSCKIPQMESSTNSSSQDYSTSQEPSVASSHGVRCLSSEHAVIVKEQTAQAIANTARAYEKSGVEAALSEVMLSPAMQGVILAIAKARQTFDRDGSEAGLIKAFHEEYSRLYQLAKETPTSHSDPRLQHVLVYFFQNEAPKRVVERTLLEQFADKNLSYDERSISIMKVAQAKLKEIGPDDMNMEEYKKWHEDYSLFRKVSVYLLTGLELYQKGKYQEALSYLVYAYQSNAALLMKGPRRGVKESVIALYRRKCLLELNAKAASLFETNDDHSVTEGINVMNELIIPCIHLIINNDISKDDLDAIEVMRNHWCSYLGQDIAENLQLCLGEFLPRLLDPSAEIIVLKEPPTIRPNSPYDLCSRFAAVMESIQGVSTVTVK
Procedure, shortened: as §1

Measured: log2 ratio of Biotin-Ahx-Ub-VS probe labelling

USP24, sequence (Q9UPU5 whole entry): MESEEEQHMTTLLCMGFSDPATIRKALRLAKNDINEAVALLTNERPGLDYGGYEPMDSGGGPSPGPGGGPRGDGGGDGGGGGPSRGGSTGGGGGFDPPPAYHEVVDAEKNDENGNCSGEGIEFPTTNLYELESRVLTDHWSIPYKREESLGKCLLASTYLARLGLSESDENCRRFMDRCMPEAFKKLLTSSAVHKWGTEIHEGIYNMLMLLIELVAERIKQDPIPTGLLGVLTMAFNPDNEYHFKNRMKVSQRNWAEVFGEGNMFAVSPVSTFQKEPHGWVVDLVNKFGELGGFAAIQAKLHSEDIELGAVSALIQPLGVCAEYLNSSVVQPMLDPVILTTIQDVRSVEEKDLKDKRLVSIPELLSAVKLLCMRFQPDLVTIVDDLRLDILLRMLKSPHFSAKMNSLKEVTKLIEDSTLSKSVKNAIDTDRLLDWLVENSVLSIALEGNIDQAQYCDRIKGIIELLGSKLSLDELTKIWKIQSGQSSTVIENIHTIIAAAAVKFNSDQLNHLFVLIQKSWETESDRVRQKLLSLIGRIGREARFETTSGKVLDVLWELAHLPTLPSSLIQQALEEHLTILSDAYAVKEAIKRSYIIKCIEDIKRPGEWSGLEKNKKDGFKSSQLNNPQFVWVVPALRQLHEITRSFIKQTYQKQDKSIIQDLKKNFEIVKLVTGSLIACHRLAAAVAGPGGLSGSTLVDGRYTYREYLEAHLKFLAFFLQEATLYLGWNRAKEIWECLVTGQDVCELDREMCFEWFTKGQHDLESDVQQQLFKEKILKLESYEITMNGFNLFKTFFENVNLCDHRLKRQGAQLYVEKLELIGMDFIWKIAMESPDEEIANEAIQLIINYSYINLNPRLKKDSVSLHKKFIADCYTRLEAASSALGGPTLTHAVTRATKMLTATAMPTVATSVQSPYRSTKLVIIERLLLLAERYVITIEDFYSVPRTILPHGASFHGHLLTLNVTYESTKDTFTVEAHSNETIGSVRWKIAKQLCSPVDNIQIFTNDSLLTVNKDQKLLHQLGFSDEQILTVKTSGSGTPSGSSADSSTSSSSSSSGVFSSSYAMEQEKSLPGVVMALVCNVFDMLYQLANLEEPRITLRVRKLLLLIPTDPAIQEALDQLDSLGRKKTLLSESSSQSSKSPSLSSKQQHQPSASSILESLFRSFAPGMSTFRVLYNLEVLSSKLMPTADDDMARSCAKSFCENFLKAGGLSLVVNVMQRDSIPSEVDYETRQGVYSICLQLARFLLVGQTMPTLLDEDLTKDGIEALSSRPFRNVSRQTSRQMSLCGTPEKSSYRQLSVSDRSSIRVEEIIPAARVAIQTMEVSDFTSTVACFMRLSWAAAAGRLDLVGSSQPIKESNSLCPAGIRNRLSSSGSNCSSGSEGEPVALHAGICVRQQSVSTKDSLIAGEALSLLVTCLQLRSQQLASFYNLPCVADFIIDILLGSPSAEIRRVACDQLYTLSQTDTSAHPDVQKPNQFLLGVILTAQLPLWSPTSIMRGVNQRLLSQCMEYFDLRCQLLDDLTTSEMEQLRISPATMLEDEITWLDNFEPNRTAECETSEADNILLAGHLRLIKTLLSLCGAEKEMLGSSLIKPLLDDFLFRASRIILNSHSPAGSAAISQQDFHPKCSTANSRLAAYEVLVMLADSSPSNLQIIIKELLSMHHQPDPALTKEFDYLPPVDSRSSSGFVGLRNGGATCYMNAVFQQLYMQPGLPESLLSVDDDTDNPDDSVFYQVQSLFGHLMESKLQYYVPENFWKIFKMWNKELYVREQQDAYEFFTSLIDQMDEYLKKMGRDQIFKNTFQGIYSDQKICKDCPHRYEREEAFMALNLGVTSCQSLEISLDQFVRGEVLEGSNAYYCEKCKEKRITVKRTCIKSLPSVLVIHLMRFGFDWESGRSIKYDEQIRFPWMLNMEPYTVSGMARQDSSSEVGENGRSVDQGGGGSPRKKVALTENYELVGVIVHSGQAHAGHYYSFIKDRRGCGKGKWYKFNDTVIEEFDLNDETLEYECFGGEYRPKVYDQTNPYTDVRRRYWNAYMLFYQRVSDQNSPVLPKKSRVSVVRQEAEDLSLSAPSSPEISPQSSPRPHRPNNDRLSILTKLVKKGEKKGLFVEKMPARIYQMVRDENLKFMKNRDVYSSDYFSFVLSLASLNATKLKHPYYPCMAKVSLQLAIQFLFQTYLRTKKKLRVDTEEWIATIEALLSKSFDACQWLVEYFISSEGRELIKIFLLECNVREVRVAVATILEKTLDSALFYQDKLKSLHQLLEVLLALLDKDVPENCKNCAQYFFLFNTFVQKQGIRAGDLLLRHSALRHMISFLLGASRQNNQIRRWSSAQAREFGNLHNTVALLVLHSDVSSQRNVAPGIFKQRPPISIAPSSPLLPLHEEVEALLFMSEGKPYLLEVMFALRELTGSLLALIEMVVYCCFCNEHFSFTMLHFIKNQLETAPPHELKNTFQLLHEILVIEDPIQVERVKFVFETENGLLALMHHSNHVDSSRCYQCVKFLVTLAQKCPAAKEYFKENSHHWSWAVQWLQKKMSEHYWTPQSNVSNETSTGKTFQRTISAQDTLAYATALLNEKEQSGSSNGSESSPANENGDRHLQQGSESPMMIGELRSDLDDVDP

NC(=O)C1CCCN(C(=O)CCl)C1 (stereo not given)
inactive: [1] -0.249 | [2] 0.245 | [3] -0.257 | [4] -0.119 | [5] -0.348
